Measurements as given in PubChem BioAssay (NCATS).
Results filed as inconclusive are left out. The source made the active and inactive calls. Unless noted, calls follow the shape of the dose curve; as a rule, active = well fitted curve in the direction sought with a large enough effect; inconclusive = small, poorly fitted or top-dose-only effect, or another doubt; inactive = no such curve, though single readings can be large; an effect the other way counts as inactive or inconclusive.

Assays:
[1] = target: Rap guanine nucleotide exchange factor 3 (Homo sapiens) (UniProt O95398); test: Confirmatory qHTS for antagonist of cAMP-regulated guanine nucleotide exchange factor 3 (EPAC1) (AID 1645880); conditions: EPAC1 Rap1B-BODIPY-GDP exchange, fluorescence; activity, negative = inhibition: at 115 µM (top of the series); also: nearly all actives have a fitted effect of over 55% in size; also: potency is read from the fitted curve at half-maximal effect;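 as to activity, negative = inhibition: plate controls were DMSO only for no effect and full effect of the ATA control for full effect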
Rap guanine nucleotide exchange factor 3 (Homo sapiens), sequence (O95398 whole entry, looked up): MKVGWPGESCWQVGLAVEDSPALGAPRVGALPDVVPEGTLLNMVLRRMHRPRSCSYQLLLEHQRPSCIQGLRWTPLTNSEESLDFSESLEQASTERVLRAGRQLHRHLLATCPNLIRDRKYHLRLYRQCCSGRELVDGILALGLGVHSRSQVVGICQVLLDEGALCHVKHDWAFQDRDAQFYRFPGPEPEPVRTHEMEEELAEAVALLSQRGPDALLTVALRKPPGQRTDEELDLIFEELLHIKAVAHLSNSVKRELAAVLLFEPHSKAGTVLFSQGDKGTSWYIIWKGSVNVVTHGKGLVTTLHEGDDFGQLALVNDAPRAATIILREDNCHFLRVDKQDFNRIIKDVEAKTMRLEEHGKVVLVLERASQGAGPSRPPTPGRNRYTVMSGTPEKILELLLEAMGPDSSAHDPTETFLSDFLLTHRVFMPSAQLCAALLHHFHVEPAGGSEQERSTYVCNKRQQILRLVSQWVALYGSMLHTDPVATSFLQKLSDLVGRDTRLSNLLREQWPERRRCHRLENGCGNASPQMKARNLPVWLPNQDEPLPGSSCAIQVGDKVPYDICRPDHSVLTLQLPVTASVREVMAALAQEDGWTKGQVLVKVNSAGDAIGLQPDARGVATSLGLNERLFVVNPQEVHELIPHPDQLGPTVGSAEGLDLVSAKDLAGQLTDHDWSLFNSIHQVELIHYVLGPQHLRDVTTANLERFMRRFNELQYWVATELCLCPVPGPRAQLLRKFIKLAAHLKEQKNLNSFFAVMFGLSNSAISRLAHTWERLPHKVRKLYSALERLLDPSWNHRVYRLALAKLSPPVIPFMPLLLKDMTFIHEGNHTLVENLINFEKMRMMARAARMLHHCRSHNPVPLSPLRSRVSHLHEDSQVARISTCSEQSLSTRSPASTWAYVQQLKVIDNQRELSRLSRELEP
Method in brief: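 Nucleotide exchange uses 100 nM EPAC1, 250 nM RAP1B-BODIPY-GDP and 50 uM GDP, with compounds in a concentration-titration series. After 5 min at room temperature, fluorescence (480 nm ex/540 nm em) is read every 5 min for 30 min. Data are normalized to control ATA and DMSO.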

[2] = target: Rap guanine nucleotide exchange factor 3 (Homo sapiens) (UniProt O95398); test: Confirmatory qHTS for agonist of cAMP-regulated guanine nucleotide exchange factor 3 (EPAC1) (AID 1645881); conditions: EPAC1 Rap1B BODIPY-GDP exchange fluorescence; series mostly up to 154 µM;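 also: EPAC1 catalysed release of BODIPY-GDP from Rap1B seen as fluorescence loss; 100% = effect of cAMP agonist control; nearly all actives have a fitted effect of over 75% in size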
[3] = target: Rap guanine nucleotide exchange factor 4 (Homo sapiens) (UniProt Q8WZA2); test: Confirmatory qHTS for agonist of cAMP-regulated guanine nucleotide exchange factor 4 (EPAC2) (AID 1645884); conditions: EPAC2 GEF activity, Rap1B-BODIPY-GDP fluorescence; series mostly up to 154 µM;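 also: nucleotide exchange releases bodipy-GDP from Rap1 and this lowers its fluorescence; % is scaled to controls: 0 for no effect and ±100 for the full control effect; nearly all actives have a fitted effect of over 65% in size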
Rap guanine nucleotide exchange factor 4 (Homo sapiens), sequence (Q8WZA2 whole entry, looked up): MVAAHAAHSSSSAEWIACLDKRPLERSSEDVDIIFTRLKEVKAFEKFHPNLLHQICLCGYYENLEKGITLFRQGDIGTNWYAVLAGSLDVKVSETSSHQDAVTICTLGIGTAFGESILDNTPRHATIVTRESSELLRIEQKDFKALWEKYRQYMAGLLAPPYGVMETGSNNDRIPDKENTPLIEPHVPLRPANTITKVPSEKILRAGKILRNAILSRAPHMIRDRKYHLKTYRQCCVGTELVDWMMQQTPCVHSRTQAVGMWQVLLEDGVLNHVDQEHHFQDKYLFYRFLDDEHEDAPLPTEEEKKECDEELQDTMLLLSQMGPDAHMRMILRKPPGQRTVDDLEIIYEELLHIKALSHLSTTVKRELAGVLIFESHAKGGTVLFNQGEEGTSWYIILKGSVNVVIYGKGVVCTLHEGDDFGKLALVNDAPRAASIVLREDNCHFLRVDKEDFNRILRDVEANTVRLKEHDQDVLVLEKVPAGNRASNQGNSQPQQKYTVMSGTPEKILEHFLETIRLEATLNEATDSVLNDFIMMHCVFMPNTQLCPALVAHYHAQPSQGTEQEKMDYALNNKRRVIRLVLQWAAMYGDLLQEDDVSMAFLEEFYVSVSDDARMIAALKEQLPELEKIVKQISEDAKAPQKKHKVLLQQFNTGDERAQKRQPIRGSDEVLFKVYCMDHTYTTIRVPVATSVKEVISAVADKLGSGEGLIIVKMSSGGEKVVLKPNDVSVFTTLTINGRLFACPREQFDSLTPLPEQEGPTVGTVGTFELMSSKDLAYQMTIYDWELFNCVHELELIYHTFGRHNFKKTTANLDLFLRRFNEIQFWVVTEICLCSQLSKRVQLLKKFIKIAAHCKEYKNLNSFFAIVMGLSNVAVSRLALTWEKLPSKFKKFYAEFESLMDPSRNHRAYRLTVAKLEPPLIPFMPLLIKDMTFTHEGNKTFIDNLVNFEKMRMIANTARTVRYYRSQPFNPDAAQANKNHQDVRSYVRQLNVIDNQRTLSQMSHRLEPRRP

[4] = target: Rap guanine nucleotide exchange factor 3 (Homo sapiens) (UniProt O95398); test: Counterscreen qHTS for antagonist of cAMP-regulated guanine nucleotide exchange factor 3 (EPAC1) (AID 1645888); conditions: Rap1B-BODIPY-GDP nucleotide exchange, fluorescence; series mostly up to 154 µM;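 also: fluorescence loss as bound BODIPY-GDP is released from Rap1B; % of control where 0% means no effect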
Method in brief: (§1)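 Measured: fluorescence of BODIPY-GDP bound to Rap1B, which falls as exchange proceeds. Conditions include 50 uM competing GDP, 5 and 30 min reads, and a later cAMP challenge for antagonist detection.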

[5] = target: Rap guanine nucleotide exchange factor 3 (Homo sapiens) (UniProt O95398); test: Counterscreen qHTS for agonist of cAMP-regulated guanine nucleotide exchange factor 3 (EPAC1) (AID 1645889); conditions: EPAC1 Rap1B-BODIPY-GDP exchange, fluorescence; series mostly up to 154 µM; also: % of control where 0% means no effect; nearly all actives have a fitted effect of over 40% in size
Method in brief: as §1

[6] = AP1 Signaling Pathway (AID 357; active = well fitted curve in either direction with a large enough effect, not every such curve was filed as active;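 also: ME-180 reporter cells stimulated with EGF at its EC50 level; % is scaled to controls: 0 for no effect and ±100 for the full control effect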); conditions: ME-180 AP-1-bla reporter, EGF-induced, beta-lactamase ratio, 5 h; at 7.69 µM (top of the series) unless noted
Method in brief: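 A ratiometric CCF4 readout (405 nm excitation; 460 and 530 nm emission) quantified AP-1-driven beta-lactamase in ME-180 cells after 5 h with compound and EC50 EGF; AC50 values were derived for activators and inhibitors.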

[7] = NFAT Signaling Pathway (AID 444; active = well fitted curve in either direction with a large enough effect, not every such curve was filed as active;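 also: carbachol stimulus at about its EC50 of 1 µM final; % is scaled to controls: 0 for no effect and ±100 for the full control effect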); conditions: Jurkat NFAT-bla M1, carbachol, beta-lactamase ratio, 5 h; at 7.69 µM (top of the series) unless noted
Method in brief: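 Jurkat cells carrying an NFAT-driven β-lactamase reporter and co-transfected muscarinic M1 receptor were treated with compound plus carbachol (1 uM final, an EC50 level) for 5 h at 37 °C. CCF4 loading followed for 1 h at RT; 460/530 nm ratio gave %activity.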

[8] = Stat Signaling Pathway (AID 446; active = well fitted curve in either direction with a large enough effect, not every such curve was filed as active;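 also: ME-180 cervical cancer cells given 40 pM IL-6 alongside compound; SIE-controlled beta-lactamase reporter measured as 460/530 nm FRET emission ratio; % is scaled to controls: 0 for no effect and ±100 for the full control effect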); conditions: ME-180 SIE beta-lactamase reporter, IL-6 stimulated, 5 h; series mostly up to 7.69 µM
Method in brief: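 ME-180 cells carrying a SIE-driven beta-lactamase reporter are stimulated with 40 pM IL-6 for 5 h at 37C in the presence of compound. The 460/530 nm FRET substrate ratio is read after 2.5 h at RT. Data are normalised to 300 pM IL-6 and to 125 nM JAK inhibitor controls.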

[9] = target: Glucocorticoid receptor (Homo sapiens) (UniProt P04150); test: GR-GFP Redistribution (AID 450;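 active = compounds whose dose series gives a full or clear partial fitted curve of increased nuclear translocation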; also: potency is read from the fitted curve at half-maximal effect); conditions: U2OS GR-GFP nuclear translocation, laser cytometry, 2 h
Glucocorticoid receptor (Homo sapiens), sequence (P04150 whole entry, looked up): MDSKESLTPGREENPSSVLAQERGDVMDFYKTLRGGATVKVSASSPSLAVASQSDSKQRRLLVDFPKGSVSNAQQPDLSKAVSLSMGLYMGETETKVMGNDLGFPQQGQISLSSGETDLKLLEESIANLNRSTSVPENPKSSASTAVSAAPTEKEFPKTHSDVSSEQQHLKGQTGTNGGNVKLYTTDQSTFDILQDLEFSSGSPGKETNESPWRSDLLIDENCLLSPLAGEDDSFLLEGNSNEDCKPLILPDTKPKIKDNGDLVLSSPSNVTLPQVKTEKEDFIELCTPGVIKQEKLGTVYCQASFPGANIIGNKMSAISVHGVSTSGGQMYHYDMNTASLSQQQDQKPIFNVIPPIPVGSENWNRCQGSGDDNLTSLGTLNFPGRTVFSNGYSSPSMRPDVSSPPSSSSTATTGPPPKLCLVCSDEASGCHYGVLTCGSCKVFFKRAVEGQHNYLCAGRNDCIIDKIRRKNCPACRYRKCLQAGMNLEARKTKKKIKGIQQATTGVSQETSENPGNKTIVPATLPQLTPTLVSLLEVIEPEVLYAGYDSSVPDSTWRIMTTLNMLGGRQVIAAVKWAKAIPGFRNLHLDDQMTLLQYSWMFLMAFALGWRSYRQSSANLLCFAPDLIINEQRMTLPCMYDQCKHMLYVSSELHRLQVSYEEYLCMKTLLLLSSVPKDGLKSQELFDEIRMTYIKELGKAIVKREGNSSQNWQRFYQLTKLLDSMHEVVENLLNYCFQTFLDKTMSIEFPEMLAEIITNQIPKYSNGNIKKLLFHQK

CCOC(=O)C1CCCN(C(=O)c2cc(-c3ccco3)nc3ccccc23)C1 (centres undefined)
inactive: Potency [2] | Potency [3] | Potency [4] | Potency [5]
active: Potency [1] 15.1 µM

COc1cc(SC)ccc1C(=O)Nc1c(C)cccc1C
inactive: Potency [1] | Potency [2] | activation [3] -7.76% [at 17.1 µM, percent relative to cAMP agonist control] | activity change, negative = inhibition [4] -15.6% [at 30.8 µM] | activation [5] 6.15% [at 30.8 µM]

CC(=O)CCc1oc2ccccc2c1-c1ccccc1
inactive: Potency [1] | Potency [2] | activation [3] 6.69% [at 17.1 µM, percent relative to cAMP agonist control] | activity change, negative = inhibition [4] -10.9% [at 30.8 µM] | activation [5] -0.404% [at 30.8 µM]

CC1(C(=O)NS(=O)(=O)c2cccc(Cl)c2)CCN1C(=O)C1(c2ccc(Cl)cc2)CCC1 (centres undefined)
inactive: Potency [2] | activation [3] 6.65% [at 17.1 µM, percent relative to cAMP agonist control] | activity change, negative = inhibition [4] -18.6% [at 30.8 µM] | activation [5] 5.49% [at 30.8 µM]
active: Potency [1] 11.2 µM

Cc1ccc(C(=O)NCCCNC(=O)c2ccc(Cl)cc2)cn1
inactive: Potency [1] | Potency [2] | Potency [3] | Potency [4] | Potency [5]

Clc1cccc(-c2ccc3nccn3c2)c1Cl
inactive: Potency [1] | Potency [2] | Potency [3] | Potency [4] | Potency [5]

CCC(C)(C)C1CCc2c(sc(NC(=O)c3ccccc3C(=O)O)c2C#N)C1 (centres undefined)
active: Potency [1] 75.7 µM
inactive: Potency [2] | Potency [3] | Potency [4] | Potency [5]

CCCCOc1ccc(/C=C/C(=O)OCC(=O)NC(=O)NCC(C)C)cc1OCC
inactive: Potency [1] | Potency [2] | Potency [3] | Potency [4] | Potency [5]

COc1cc(C(c2c(C(=O)O)[nH]c3ccccc23)c2c(C(=O)O)[nH]c3ccccc23)ccc1OCc1ccccc1
active: Potency [1] 15.1 µM
inactive: Potency [2] | Potency [3] | Potency [4] | Potency [5]

Cc1cccc(C)c1OCC(=O)Nc1ccccc1N1CCCCC1
inactive: Potency [1] | Potency [2] | Potency [3] | Potency [4] | Potency [5]

O=C(CCCN1C(=O)/C(=C/c2ccccc2)SC1=S)Nc1ccccc1O
inactive: Potency [1] | Potency [2] | Potency [3] | Potency [4] | Potency [5]

CCOc1ccc(C(=O)NCC(=O)Nc2ncccc2C)cc1OCC
inactive: Potency [1] | Potency [2] | Potency [3] | Potency [4] | Potency [5]

Cc1ccccc1-c1cc2nc(NCCN3CCNC3=O)n(C)c(=O)c2s1
inactive: Potency [1] | Potency [2] | Potency [3] | Potency [4] | Potency [5]

Cc1ccc(/C=C2\S/C(=N/S(=O)(=O)c3cccs3)NC2=O)cc1
inactive: Potency [2] | Potency [3] | Potency [4] | Potency [5]
active: Potency [1] 67.5 µM

O=C(COc1ccccc1Br)Nc1ccccc1C(F)(F)F
inactive: Potency [1] | Potency [2] | Potency [3] | Potency [4] | Potency [5]

C[C@H](CO)N1C[C@H](C)[C@@H](CN(C)C)Oc2c(NS(=O)(=O)c3ccccc3)cccc2C1=O
inactive: Potency [1] | Potency [2] | Potency [3] | Potency [4] | Potency [5]

Cc1ccc(S(=O)(=O)N2[C@@H](c3cccc(Cl)c3)C(C(=O)O)=CC[C@H]2c2ccc(Cl)c(Cl)c2)cc1
active: Potency [1] 67.5 µM
inactive: Potency [2] | Potency [3] | Potency [4] | Potency [5]

CCOc1nc(-c2ccccc2)c2cc(C)ccc2n1
inactive: Potency [1] | Potency [2] | Potency [3] | Potency [4] | Potency [5]

CCCN(CC1CC1)c1cc2c(c3c1ccn3C)C1CCC2C1 (centres undefined)
inactive: Potency [1] | Potency [2] | Potency [3] | Potency [4] | Potency [5]

O=C(CN1C(=O)NC2(CCCC2)C1=O)Nc1nc2c(F)cc(F)cc2s1
inactive: Potency [1] | Potency [2] | Potency [3] | Potency [4] | Potency [5]

Cc1cc(C)c2sc(N(CCCN(C)C)C(=O)c3ccc(S(=O)(=O)N(C)C4CCCCC4)cc3)nc2c1
inactive: Potency [1] | Potency [2] | Potency [3] | Potency [4] | Potency [5]

COc1cc(/C=C(\C#N)c2nc3ccccc3s2)cc([N+](=O)[O-])c1O
active: Potency [1] 16.9 µM
inactive: Potency [2] | Potency [3] | Potency [4] | Potency [5]

COc1cc(/C=C2\SC(=Nc3ccc(Cl)c(C(=O)O)c3)NC2=O)c(Br)c(Br)c1O
active: Potency [1] 2.82 µM
inactive: Potency [2] | activation [3] 9.28% [at 17.1 µM, percent relative to cAMP agonist control] | activity change, negative = inhibition [4] -1.87% [at 30.8 µM] | activation [5] 0.17% [at 30.8 µM]

CC(=O)OC1CSC2c3ccccc3C(=O)N2Cc2sccc21 (centres undefined)
inactive: Potency [1] | Potency [2] | Potency [3] | Potency [4] | Potency [5]

O=C1C(=Cc2ccccc2Cl)CCc2ccccc21
inactive: Potency [1] | Potency [2] | Potency [3] | Potency [4] | Potency [5]

Cc1ccc(C)c(Cn2cnc3ccccc3c2=O)c1
inactive: Potency [1] | Potency [2] | Potency [3] | Potency [4] | Potency [5]

CSCCC(NS(=O)(=O)c1ccc2c(c1)oc(=O)n2C)C(=O)NC1CCCCC1 (centres undefined)
inactive: Potency [1] | Potency [2] | Potency [3] | Potency [4] | Potency [5]

Cc1cc(C)nc(SCC(=O)c2ccc(Cl)cc2)n1
inactive: Potency [1] | Potency [2] | Potency [3] | Potency [4] | Potency [5]

O=C(c1ccc(-c2ccccc2Cl)o1)N1CCC1
inactive: Potency [1] | Potency [2] | activation [3] 0.137% [at 17.1 µM, percent relative to cAMP agonist control] | activity change, negative = inhibition [4] -16.6% [at 30.8 µM] | activation [5] 3.77% [at 30.8 µM]

CN(CCC#N)C(=O)COC(=O)c1c2c(nc3ccccc13)/C(=C\c1ccco1)CC2
inactive: Potency [2] | Potency [3] | Potency [4] | Potency [5]
active: Potency [1] 9.53 µM

COc1ccc(-c2csc(NC(=O)c3ccc(C(C)(C)C)cc3)c2C(=O)O)cc1
active: Potency [1] 37.9 µM
inactive: Potency [2] | Potency [3] | Potency [4] | Potency [5]

CS/C(Nc1cc(Cl)ccc1Cl)=C(/C#N)C(=O)c1ccco1
active: Potency [1] 67.5 µM
inactive: Potency [2] | Potency [3] | Potency [4] | Potency [5]

O=C(c1ccccc1)C(c1ccccc1)c1ccccc1
inactive: Potency [1] | Potency [2] | activation [3] 0.697% [at 17.1 µM, percent relative to cAMP agonist control] | activity change, negative = inhibition [4] 2.63% [at 30.8 µM] | activation [5] 12.8% [at 30.8 µM]

CCOC(=O)N/N=C/c1ccc(OCCSc2ccc(Cl)cc2)c(OC)c1
active: activity, negative = inhibition [1] -73.5%
inactive: Potency [2] | Potency [3] | Potency [4] | Potency [5]

O=C1c2cccc3cccc(c23)N1Cc1cccc(F)c1
inactive: Potency [1] | Potency [2] | activation [3] 7.33% [at 17.1 µM, percent relative to cAMP agonist control] | activity change, negative = inhibition [4] -7.63% [at 30.8 µM] | activation [5] 26.6% [at 30.8 µM]

COc1ccccc1C(=O)C1CCCN(C(=O)c2ccc3c(c2)OCCO3)C1 (centres undefined)
inactive: Potency [1] | Potency [2] | Potency [3] | Potency [4] | Potency [5]

Cc1cc2ccccc2cc1C(=O)c1ccccc1
inactive: Potency [1] | Potency [2] | activation [3] 3.89% [at 17.1 µM, percent relative to cAMP agonist control] | activity change, negative = inhibition [4] -19.3% [at 30.8 µM] | activation [5] 5.51% [at 30.8 µM]

Cc1ccc(Cc2c(-c3cccc(Cl)c3)nc3ccc(Br)cn23)cc1
inactive: Potency [2] | Potency [3] | Potency [4] | Potency [5]
active: Potency [1] 75.7 µM

Cc1cc(=O)oc2cc(NC(=O)C(C)Oc3ccccc3)ccc12 (centres undefined)
inactive: Potency [1] | Potency [2] | Potency [3] | Potency [4] | Potency [5]

Cc1ccc(Cl)cc1N1CCN(C(=O)c2cccc3c(=O)c(C)c(-c4ccccc4)oc23)CC1
inactive: Potency [1] | Potency [2] | activation [3] 13% [at 17.1 µM, percent relative to cAMP agonist control] | activity change, negative = inhibition [4] -10.3% [at 30.8 µM] | activation [5] 25.9% [at 30.8 µM]

CCOc1ccccc1OCC(=O)Nc1cc(S(=O)(=O)N2CCCCC2)ccc1N1CCN(CC)CC1
inactive: Potency [1] | Potency [2] | Potency [3] | Potency [4] | Potency [5]

COc1ccc(N=C2NC(=O)S/C2=C\c2ccc(N(C)C)cc2)cc1
inactive: Potency [1] | Potency [2] | Potency [3] | Potency [4] | Potency [5]

CCc1c(C)c(C#N)c2nc3ccccc3n2c1-n1nc(C)cc1C
inactive: activity change, negative = inhibition [6] -8.93% [at 17.2 µM] | activity change, negative = inhibition [7] -9.34% [at 17.2 µM] | outcome [8] | Potency [9] > 20.6 µM | Potency [1] | Potency [2] | activation [3] 5.42% [at 17.1 µM, percent relative to cAMP agonist control] | activity change, negative = inhibition [4] 12.9% [at 30.8 µM] | activation [5] 30.6% [at 30.8 µM]

O=C(CS(=O)(=O)c1ccccc1)c1cc2cc(F)ccc2oc1=O
active: Potency [1] 75.7 µM
inactive: Potency [2] | Potency [3] | Potency [4] | Potency [5]

O=C(N/N=C/c1cc(Cl)c(O)c(Cl)c1)c1cc2c(ccc3ccccc32)o1
inactive: Potency [2] | Potency [3] | Potency [4] | Potency [5]
active: Potency [1] 60.1 µM
